{"source": "the supplement of paper PMC8728848", "experiment_in_all_cases": "glycan array binding signal (z-score within array); higher = stronger binding", "conditions_in_all_cases": "glycan notation: IUPAC condensed, linker removed", "key": {"[1]": {"biological_target": "Fuc(a1-2)Gal(b1-3)GlcNAc(b1-3)[Gal(b1-4)GlcNAc(b1-6)]Gal(b1-4)Glc", "in_short": "(§1)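 Columns mapping to the same glycan were averaged after glycan names were converted to IUPAC-condensed notation. The data come from 3228 arrays in the Consortium for Functional Glycomics database, limited to those with an available protein sequence. Binding is reported as a within-array Z-score averaged across arrays of one protein sequence and across linkers.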"}, "[2]": {"biological_target": "Fuc(a1-2)Gal(b1-4)[Fuc(a1-3)]GlcNAc", "in_short": "as §1"}, "[3]": {"biological_target": "Fuc(a1-2)[Gal(a1-3)]Gal(b1-4)GlcNAc(b1-2)Man(a1-3)[Fuc(a1-2)[Gal(a1-3)]Gal(b1-4)GlcNAc(b1-2)Man(a1-6)]Man(b1-4)GlcNAc(b1-4)GlcNAc", "in_short": "as §1"}, "[4]": {"biological_target": "Fuc(a1-2)[Gal(a1-3)]Gal(b1-4)GlcNAc(b1-2)Man(a1-3)[Fuc(a1-2)[Gal(a1-3)]Gal(b1-4)GlcNAc(b1-2)Man(a1-6)]Man(b1-4)GlcNAc(b1-4)[Fuc(a1-6)]GlcNAc", "in_short": "as §1"}, "[5]": {"biological_target": "Fuc(a1-2)[Gal(a1-3)]Gal(b1-4)[Fuc(a1-3)]Glc", "in_short": "as §1"}, "[6]": {"biological_target": "Fuc(a1-2)[GalNAc(a1-3)]Gal(b1-4)GlcNAc(b1-2)Man(a1-3)[Fuc(a1-2)[GalNAc(a1-3)]Gal(b1-4)GlcNAc(b1-2)Man(a1-6)]Man(b1-4)GlcNAc(b1-4)GlcNAc", "in_short": "as §1"}, "[7]": {"biological_target": "Fuc(a1-2)[GalNAc(a1-3)]Gal(b1-4)GlcNAc(b1-3)Gal(b1-4)GlcNAc", "in_short": "as §1"}, "[8]": {"biological_target": "Fuc(a1-2)[GalNAc(a1-3)]Gal(b1-4)GlcNAc(b1-3)Gal(b1-4)GlcNAc(b1-3)Gal(b1-4)GlcNAc", "in_short": "as §1"}, "Gal(b1-3)GlcNAc": {"biological_target": "Gal(b1-3)GlcNAc", "in_short": "as §1"}, "[9]": {"biological_target": "Gal(b1-3)GlcNAc(b1-3)Gal(b1-4)Glc", "in_short": "as §1"}, "[10]": {"biological_target": "Gal(b1-3)[Neu5Ac(b2-6)]GalNAc", "in_short": "as §1"}, "[11]": {"biological_target": "Gal(b1-4)GlcNAc(b1-3)Gal(b1-4)Glc", "in_short": "as §1"}, "[12]": {"biological_target": "Gal(b1-4)GlcNAc(b1-3)Gal(b1-4)GlcNAc(b1-3)Gal(b1-4)GlcNAc", "in_short": "as §1"}, "[13]": {"biological_target": "GalNAc(a1-3)GalNAc(a1-3)Gal(a1-4)Gal(b1-4)GlcNAc", "in_short": "as §1"}, "[14]": {"biological_target": "GalNAc(b1-3)Gal(a1-6)Gal(b1-4)Glc", "in_short": "as §1"}, "[15]": {"biological_target": "GlcNAc(a1-4)Gal(b1-4)GlcNAc(b1-3)Gal(b1-4)GlcNAc(b1-3)Gal(b1-4)GlcNAc", "in_short": "as §1"}, "[16]": {"biological_target": "GlcNAc(a1-6)Gal(b1-4)GlcNAc", "in_short": "as §1"}, "GlcNAc(b1-3)Gal": {"biological_target": "GlcNAc(b1-3)Gal", "in_short": "as §1"}, "Kdn(a2-3)Gal(b1-3)GlcNAc": {"biological_target": "Kdn(a2-3)Gal(b1-3)GlcNAc", "in_short": "as §1"}, "Man(b1-4)GlcNAc": {"biological_target": "Man(b1-4)GlcNAc", "in_short": "as §1"}, "[17]": {"biological_target": "Neu5Ac(a2-3)Gal(b1-3)[Fuc(a1-4)]GlcNAc(b1-3)Gal(b1-3)[Fuc(a1-4)]GlcNAc", "in_short": "as §1"}, "Neu5Ac(a2-3)Gal(b1-4)Glc": {"biological_target": "Neu5Ac(a2-3)Gal(b1-4)Glc", "in_short": "as §1"}, "[18]": {"biological_target": "Neu5Ac(a2-3)Gal(b1-4)GlcNAc(b1-3)Gal(b1-4)GlcNAc", "in_short": "as §1"}, "[19]": {"biological_target": "Neu5Ac(a2-3)Gal(b1-4)GlcNAc(b1-3)GalNAc", "in_short": "as §1"}, "[20]": {"biological_target": "Neu5Ac(a2-3)[Neu5Ac(a2-6)]GalNAc", "in_short": "as §1"}, "Neu5Ac(a2-6)Gal(b1-4)Glc": {"biological_target": "Neu5Ac(a2-6)Gal(b1-4)Glc", "in_short": "as §1"}, "[21]": {"biological_target": "Neu5Ac(a2-6)Gal(b1-4)GlcNAc(b1-3)Gal(b1-4)GlcNAc(b1-3)Gal(b1-4)GlcNAc", "in_short": "as §1"}, "[22]": {"biological_target": "Neu5Ac(a2-6)Gal(b1-4)GlcNAc(b1-3)Gal(b1-4)[Fuc(a1-3)]GlcNAc(b1-3)Gal(b1-4)[Fuc(a1-3)]GlcNAc", "in_short": "as §1"}, "Neu5Ac(a2-6)GalNAc": {"biological_target": "Neu5Ac(a2-6)GalNAc", "in_short": "as §1"}, "[23]": {"biological_target": "Neu5Gc(b2-6)Gal(b1-4)GlcNAc", "in_short": "as §1"}}, "note": "This excerpt belongs to a sample that is enriched for the strongest signals.", "data": [{"binder": "Gal 3 (Canis lupus) (protein) MADSFSLNDALSGSGNPNPQGWPGPWGNQPAGAGGYPGASYPGAYPGQAPPGGYPGQAPPGGYPGQAPPGGYPGQAPPGGYPGQAPPGGYPGQAPPGTYPGPTAPAYPGPTAPGTQPGQPSGPGAYPPPGQPSAPGAYPAAGPFGIPAGPLTVPYDLPLPGGVKPRMLITILGTVRPSANRLALDFKRGNDVAFHFNPRFNEDNKRVIVCNTKLDNIWGKEERQAAFPFESGKPFKIQVLVESDHFKVAVNDAHLLQYNHRMKNLPEISKLGISGDIDLTSASYAMI", "values": [{"measurement": "glycan array binding signal (z-score)", "setting": "[1]", "value": -0.147}, {"measurement": "glycan array binding signal (z-score)", "setting": "[2]", "value": -0.259}, {"measurement": "glycan array binding signal (z-score)", "setting": "[3]", "value": 7.41}, {"measurement": "glycan array binding signal (z-score)", "setting": "[4]", "value": 4.22}, {"measurement": "glycan array binding signal (z-score)", "setting": "[5]", "value": -0.118}, {"measurement": "glycan array binding signal (z-score)", "setting": "[6]", "value": 7.54}, {"measurement": "glycan array binding signal (z-score)", "setting": "[7]", "value": 5.05}, {"measurement": "glycan array binding signal (z-score)", "setting": "[8]", "value": 5.42}, {"measurement": "glycan array binding signal (z-score)", "setting": "Gal(b1-3)GlcNAc", "value": -0.231}, {"measurement": "glycan array binding signal (z-score)", "setting": "[9]", "value": -0.074}, {"measurement": "glycan array binding signal (z-score)", "setting": "[10]", "value": -0.259}, {"measurement": "glycan array binding signal (z-score)", "setting": "[11]", "value": 0.512}, {"measurement": "glycan array binding signal (z-score)", "setting": "[12]", "value": 5.09}, {"measurement": "glycan array binding signal (z-score)", "setting": "[13]", "value": -0.258}, {"measurement": "glycan array binding signal (z-score)", "setting": "[14]", "value": -0.254}, {"measurement": "glycan array binding signal (z-score)", "setting": "[15]", "value": 3.48}, {"measurement": "glycan array binding signal (z-score)", "setting": "[16]", "value": -0.252}, {"measurement": "glycan array binding signal (z-score)", "setting": "GlcNAc(b1-3)Gal", "value": -0.264}, {"measurement": "glycan array binding signal (z-score)", "setting": "Kdn(a2-3)Gal(b1-3)GlcNAc", "value": -0.149}, {"measurement": "glycan array binding signal (z-score)", "setting": "Man(b1-4)GlcNAc", "value": -0.261}, {"measurement": "glycan array binding signal (z-score)", "setting": "[17]", "value": -0.23}, {"measurement": "glycan array binding signal (z-score)", "setting": "Neu5Ac(a2-3)Gal(b1-4)Glc", "value": -0.247}, {"measurement": "glycan array binding signal (z-score)", "setting": "[18]", "value": 0.679}, {"measurement": "glycan array binding signal (z-score)", "setting": "[19]", "value": -0.205}, {"measurement": "glycan array binding signal (z-score)", "setting": "[20]", "value": -0.261}, {"measurement": "glycan array binding signal (z-score)", "setting": "Neu5Ac(a2-6)Gal(b1-4)Glc", "value": -0.246}, {"measurement": "glycan array binding signal (z-score)", "setting": "[21]", "value": 5.91}, {"measurement": "glycan array binding signal (z-score)", "setting": "[22]", "value": -0.23}, {"measurement": "glycan array binding signal (z-score)", "setting": "Neu5Ac(a2-6)GalNAc", "value": -0.257}, {"measurement": "glycan array binding signal (z-score)", "setting": "[23]", "value": -0.25}]}]}
